Here are results for five compounds from PubChem BioAssay AID793 (The Scripps Research Institute Molecular Screening Center, 2007).

Each structure is given as a SMILES string. Screen size: about 140,000 compounds; about 1,400 (1%) were called active. Cut-off read from the data, not from the text of the source: active = inhibition above about 17%; inactive = the rest. Only a selection was taken, and actives are over-represented in it overall.

Sequence of Neuropeptide Y receptor type 2 (Homo sapiens) (P49146 whole entry, looked up): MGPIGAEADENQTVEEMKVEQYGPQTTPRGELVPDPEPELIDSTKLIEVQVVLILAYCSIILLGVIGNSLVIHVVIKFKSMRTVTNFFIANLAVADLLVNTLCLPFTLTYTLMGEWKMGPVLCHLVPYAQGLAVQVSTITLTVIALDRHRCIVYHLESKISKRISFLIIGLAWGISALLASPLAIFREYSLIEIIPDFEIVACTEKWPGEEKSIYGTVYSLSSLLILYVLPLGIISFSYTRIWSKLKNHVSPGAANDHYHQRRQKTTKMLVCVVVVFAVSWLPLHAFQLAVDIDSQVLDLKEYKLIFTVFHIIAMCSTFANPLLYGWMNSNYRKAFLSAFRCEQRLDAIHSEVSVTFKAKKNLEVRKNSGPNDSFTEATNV

This assay addresses Neuropeptide Y receptor type 2 (Homo sapiens) (UniProt P49146). Description: NPY-Y2 receptor antagonists, primary screen, cell-based (AID 793).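 Note: 0% = vehicle with agonist challenge and 100% = reference antagonist with challenge.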 The following applies: NPY-Y2 expressing cells, antagonist mode; at 2.7 µM; hits give high values.
For the compound `O=C(COC(=O)c1ccccc1)Nc1ccc(Cl)cc1C(=O)c1ccccc1`, the inhibition is 34.7% (active).

As to `CN1CCN(C(=S)SCC(=O)Nc2ccc(Cl)cc2C(=O)c2ccccc2)CC1`, the inhibition was 6.46% (inactive).

For `CCOC(=O)c1c(-c2ccccc2)oc2ccc(OC(=O)N(C)C)cc12`, the inhibition was 4.26% (inactive).

For the compound `O=C(CCNS(=O)(=O)c1ccccc1)Nc1ccc(Cl)cc1C(=O)c1ccccc1`, the inhibition is 2.34% (inactive).

Take `CN1CCN(Cc2ccc(OC(F)(F)F)cc2)CC1`: the inhibition was 3.95% (inactive).
